BoNT-A LC inh2 = inhibitors of Botulinum neurotoxin A light chain protease; multiplex microsphere protease substrate cleavage, flow cytometry; AID 588499; 360,000 compounds, 0.17% hits; inhibition, % at 10 µM; note: plate controls were buffer without enzyme for full effect and enzyme alone for no effect
BoNT F protease = BoNT F light chain protease inhibition | Multiplex microsphere protease cleavage assay, flow cytometry | inhibition, % at 10 µM | 360,000 compounds, 0.22% hits | AID 588497; in the data active = inhibition above about 35%, passing the limit was not always enough; inconclusive = no clear call, values can overlap the other calls; note: plate controls were buffer without enzyme for full effect and enzyme alone for no effect
Bead autofluor = flagged as autofluorescent in microsphere protease counterscreen | 360,000 compounds, 3.1% hits | fluorescence intensity (test concentration not listed) | AID 624483 | compound autofluorescence counterscreen, microsphere flow cytometry; stronger effect = higher value; in the data active = fluorescence intensity above about 16000; inconclusive = no clear call, values can overlap the other calls
SARS 3CLpro inh = SARS-CoV 3CLpro protease inhibition. recombinant SARS-CoV 3CLpro, quenched FRET peptide cleavage. inhibition, % at 6 µM. 290,000 compounds, 0.14% hits; in the data active = inhibition above about 12%
Anthrax LF prot = inhibitors of Bacillus anthracis lethal factor protease | P15917 | multiplex microsphere protease cleavage assay, LF | inhibition, % at 10 µM | 360,000 compounds, 0.12% hits | AID 588501; note: plate controls were buffer without enzyme for full effect and enzyme alone for no effect
Target sequence (P15917 whole entry, looked up): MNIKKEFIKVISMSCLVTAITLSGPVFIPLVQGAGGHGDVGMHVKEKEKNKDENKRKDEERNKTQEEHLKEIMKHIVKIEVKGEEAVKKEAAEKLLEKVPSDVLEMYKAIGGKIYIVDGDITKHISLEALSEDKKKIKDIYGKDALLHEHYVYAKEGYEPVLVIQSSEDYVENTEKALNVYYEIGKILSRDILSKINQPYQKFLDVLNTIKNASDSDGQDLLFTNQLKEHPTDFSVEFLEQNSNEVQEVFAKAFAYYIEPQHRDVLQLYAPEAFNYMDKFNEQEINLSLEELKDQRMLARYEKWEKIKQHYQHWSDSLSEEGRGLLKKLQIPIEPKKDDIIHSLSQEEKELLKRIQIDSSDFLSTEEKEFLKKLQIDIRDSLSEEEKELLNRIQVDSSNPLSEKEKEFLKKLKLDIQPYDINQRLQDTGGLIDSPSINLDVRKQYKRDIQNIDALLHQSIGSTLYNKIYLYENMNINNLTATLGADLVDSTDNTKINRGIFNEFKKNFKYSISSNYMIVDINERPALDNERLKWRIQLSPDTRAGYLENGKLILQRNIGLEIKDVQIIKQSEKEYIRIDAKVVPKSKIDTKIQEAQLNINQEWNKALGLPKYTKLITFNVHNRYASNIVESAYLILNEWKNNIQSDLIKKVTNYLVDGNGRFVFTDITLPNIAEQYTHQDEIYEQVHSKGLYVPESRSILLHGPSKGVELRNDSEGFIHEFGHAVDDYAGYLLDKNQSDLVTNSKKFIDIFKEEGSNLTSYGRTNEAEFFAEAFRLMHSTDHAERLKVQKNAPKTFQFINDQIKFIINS
BoNTA LC inh 1 = blocks botulinum neurotoxin A light chain protease; AID 602139; shares compounds with BoNT F protease; inhibition, % at 10 µM; 720 compounds, 3% hits; multiplex microsphere protease assay, flow cytometry; in the data active = inhibition above about 32%
BoNT-F LC CP1 = inhibitors of Botulinum neurotoxin F light chain protease. AID 602140. multiplex microsphere protease cleavage assay, flow cytometry. inhibition, % at 10 µM. shares compounds with BoNT F protease. 720 tested, under 10 active; call rule not given here
Anthrax LF CP1 = Bacillus anthracis lethal factor protease inhibition; multiplex microsphere protease cleavage assay, LF; 720 tested, under 10 active; inhibition, % at 10 µM; shares compounds with BoNT F protease; call rule not given here
Numbers without * were called inactive; ? = inconclusive; . = no result given. Only some compounds are listed: those with a hit (about 3.5% of all), similar ones and a draw of the others. Cut-off read from the data, not from the text of the source, unless noted: active = inhibition above about 30%; inconclusive = no clear call, values can overlap the other calls; inactive = below that.

SMILES	BoNT-A LC inh2	BoNT F protease	Bead autofluor	SARS 3CLpro inh	Anthrax LF prot	BoNTA LC inh 1	BoNT-F LC CP1	Anthrax LF CP1
CC(=O)O[C@H]1[C@H]2O[C@]23[C@@H]2CC[C@]4(O)C[C@@H](O)CC[C@]4(C)C2CC[C@]3(C)[C@H]1c1ccc(=O)oc1 (some centres undefined)	0.3	11.1	2886	.	-0.8	.	.	.
O=C(c1ccccc1)c1ccc(O)cc1O	-1.0	0.0	4936	-6.7	2.6	.	.	.
O=S(=O)(NCc1cccnc1)c1cc(Cl)ccc1Cl	34.2*	37.1*	7951	-1.4	-28.6	0.8	-5.9	2.5
O=C(O)CCNC(=O)/C(=C/C=C/c1ccccc1)NC(=O)c1ccccc1	0.1	-2.4	2480	3.1	1.9	.	.	.
Cc1ccc(S(=O)(=O)c2cc(C)cc(S(=O)(=O)Nc3ccc(C(=O)O)cc3)c2C)cc1	-2.1	39.4*	3745	0.4	5.6	0.3	0.6	0.3
CCN1CCc2nc3sc(C(=O)N4CCc5ccccc5C4)c(N)c3cc2C1	6.2	-27.8	5053	-16.9	-1.7	.	.	.
O=C(CCC(=O)NC1CCCCCCC1)Nc1nnc(C(F)(F)F)s1	-1.2	-6.5	8566	1.0	-1.2	.	.	.
COc1ccc([C@@H](O)[C@@H](N)c2ccccc2)cc1	0.4	?	3097	.	38.4*	0.0	1.1	0.6
O=C(O)C1CCCCC1C(=O)NCCC(c1ccccc1)c1ccccc1 (centres undefined)	-1.1	-1.4	10310	-4.6	-3.2	.	.	.
COc1cc(/C=N/Nc2ccc(Cl)c(C(=O)O)c2)ccc1OCC(=O)N1C(C)CCCC1C (centres undefined)	0.6	2.3	4126	1.1	-0.7	.	.	.
CCn1cc(C(=O)NCc2ccccc2Cl)cn1	4.5	40.0*	2098	0.4	2.3	1.2	3.4	1.2
O=C(O)C1C2CCCCC2=C2CCCCC2C1C(=O)Nc1nccs1 (centres undefined)	-0.5	-7.7	2889	.	-4.0	.	.	.
Cc1ccc(C)c(OCC(=O)Nc2c[nH]c(=O)[nH]c2=O)c1	-0.3	-6.6	2068	1.7	0.1	.	.	.
CCCOC1CCCN(Cc2nc(-c3cnccn3)no2)C1 (centres undefined)	4.3	34.9*	4198	2.0	-3.6	0.4	-2.3	1.0
COc1ccccc1NCC(=O)N1CCN(S(=O)(=O)c2ccccc2)CC1	-8.0	-12.3	?	.	32.1*	1.7	1.7	1.8
COc1ccc(Cn2c(=O)[nH]c3cc(OC)c(OC)cc3c2=O)cc1	4.1	35.9*	3925	-1.8	-9.0	-0.3	1.2	-2.0
COc1ccc(CNC(=O)CN2C(=O)COc3ccc(S(=O)(=O)N4CCCC4)cc32)cc1	52.6*	-2.4	5784	-1.0	2.1	0.3	2.0	-0.3
COCCNS(=O)(=O)c1ccc(-c2ccc(C)cc2)cc1	-0.8	-17.6	11333	0.1	-8.0	.	.	.
O=C(Nc1ccccc1)OC1CCCCc2cccnc21 (centres undefined)	?	?	3832	1.6	30.1*	0.8	2.4	-2.3
CCOC(=O)CCCCC(=O)c1[nH]c(=O)[nH]c1CSc1nc(-c2ccccc2)c(C#N)c(=O)[nH]1	3.7	15.2	5259	0.0	-6.0	.	.	.
O=S(=O)(Nc1cc2nc3ccccc3nc2n1Cc1ccccc1)c1ccc(Cl)cc1	32.8*	-10.8	2849	2.1	9.1	14.2	-0.9	4.4
COc1ccc(Cl)cc1NC(=O)c1cnc2sccn2c1=O	-0.4	0.1	6294	5.4	5.4	.	.	.
c1ccc(CNC2=NCCCC2)cc1	-0.5	-5.6	3801	1.0	-1.9	.	.	.
CCc1ccc(OCCCC(=O)Nc2ccc(N3CCCCC3)cc2)cc1	-4.2	39.7*	5583	1.8	-6.7	-1.9	3.7	-4.1
NC(=O)C(c1ncc(C(F)(F)F)cc1Cl)c1c(Cl)cccc1Cl (centres undefined)	?	48.0*	?	-3.2	?	0.5	-3.3	5.0
SMILES	BoNT-A LC inh2	BoNT F protease	Bead autofluor	SARS 3CLpro inh	Anthrax LF prot	BoNTA LC inh 1	BoNT-F LC CP1	Anthrax LF CP1
C=CCNC(=O)c1ccc(N(CC=C)S(C)(=O)=O)cc1	0.6	11.6	4837	-1.2	-3.1	.	.	.
CC(C)c1ccc2nc3sc(C(=O)N4CCc5ccccc5C4)c(N)c3cc2c1	21.2	23.4	8548	2.0	17.7	4.4	-0.9	4.4
CC(C)CNC(=O)c1ccccc1NC(=O)CN(c1ccc2c(c1)OCCO2)S(C)(=O)=O	0.1	-0.6	8978	-2.5	-4.5	.	.	.
COc1ccc(-c2ccc3oc(-c4ccc(OC)cc4)c(C#CC4(O)CCCCC4)c3c2)cc1	0.5	4.7	3274	.	-2.8	.	.	.
O=C(CSc1nc2ccccc2o1)Nc1nc(-c2ccccc2)cs1	0.6	-8.6	2408	1.2	-1.1	.	.	.
COc1ccc(C(=O)NC2(C(F)(F)F)N=C3SCCN3C2=O)cc1 (centres undefined)	1.3	-5.5	9638	5.6	-6.6	.	.	.
C=CCn1cnc2c(oc3ccccc32)c1=O	3.2	7.0	3046	-2.5	35.1*	-2.5	-3.4	-2.6
C=CCSc1nc(-c2ccc3c(c2)OCO3)cc(C(F)(F)F)c1C#N	30.7*	16.7	10622	-1.1	16.2	3.8	-1.0	4.1
O=C(c1ccco1)N(Cc1cccc([N+](=O)[O-])c1)c1ccc(Br)cc1	-1.1	-2.5	1989	5.3	-1.4	.	.	.
CCOC(=O)CCCCC(=O)c1[nH]c(=O)[nH]c1Cn1cnc2ccccc21	4.8	34.3	5662	-2.8	-6.2	-0.1	-9.9	-2.8
Cc1cc(C(=O)Nc2ccccc2)c2ccccc2n1	-0.6	8.9	3543	2.7	22.3	.	.	.
COc1cccc(/C=N/NC(=O)CNC(=O)c2ccc(S(=O)(=O)N3CCCC3)cc2)c1OC	-0.6	-2.0	2692	4.2	-1.3	.	.	.
COc1ccc(/C=C/C(=O)c2ccc3c4c(cccc24)CC3)cc1	2.3	2.7	8476	3.4	1.5	.	.	.
COc1ccc(-c2nnn(CC(=O)N3CCOCC3)n2)cc1	0.0	-0.9	9610	-1.9	-1.3	.	.	.
COc1ccc(-c2cc(C(=O)Nc3ccc(F)cc3F)no2)cc1	-0.5	-1.6	3706	-5.2	32.3*	0.6	-4.2	0.5
Cn1c(/N=C/c2cc(Cl)ccc2O)nc2ccccc21	.	.	.	-9.6	.	.	.	.
COc1ccc(C(=O)Nc2nc(-c3ccc([N+](=O)[O-])cc3)c(-c3ccc(OC)cc3)s2)cc1	37.8*	22.1	7771	6.2	32.8*	14.5	9.0	12.0
COc1ccc(S(=O)(=O)NC(C)C(=O)N2CCCC2)cc1Cl (centres undefined)	2.5	?	3107	-1.4	30.9*	0.3	16.4	-2.0
O=C(Nc1nc(-c2ccccc2)c(-c2ccccc2)s1)c1ccc(S(=O)(=O)N2CCCCC2)cc1	-0.3	-7.3	11466	-2.2	-6.1	-1.1	-6.5	-4.9
Cc1ccccc1NC(=O)CN(c1ccc(F)cc1)S(C)(=O)=O	-0.1	42.4*	3419	3.0	-4.7	0.5	-4.9	-1.7

Compound activity: PubChem BioAssay, several laboratories
